Source: PubChem BioAssay (National Center for Advancing Translational Sciences (NCATS))
Rows were chosen to be rich in hits. Some 18% of all compounds tested hit in one or more screens of this group.
DT40 TDP1 CPT: DT40-hTDP1 cell growth loss with CPT | chicken DT40 Tdp1-/-;hTDP1 cells + 20 nM CPT, ATP luminescence, 48 h | Potency, µM (highest dose often 46.2 µM), for the others: at the top dose activity change, negative = growth inhibition, hits mostly inhibitors | 420,000 compounds, 12% hits | AID 686979; note: potency is the fitted concentration of half-maximal effect; % is set by controls: 0 for no effect and ±100 for the full control effect; nearly all actives have a fitted effect of over 55% in size
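Cell growth measured by CellTiter-Glo luminescence after a minimum 48 h, 37 C compound exposure with 20 nM CPT in Tdp1-knockout DT40 cells stably expressing hTDP1, seeded 400/well; qHTS titration format.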
TDP1 block: TDP1 (human) enzyme inhibition; Q9NUW8; recombinant TDP1, AlphaScreen DNA substrate cleavage; Potency, µM (series often up to 130 µM), inactives show at the top dose activity change, negative = inhibition, most hits filed as inhibitors; 350,000 compounds, 0.28% hits; AID 485290; note: potency is the fitted concentration of half-maximal effect; % is set by controls: 0 for no effect and ±100 for the full control effect; nearly all actives have a fitted effect of over 40% in size
Target sequence (Q9NUW8 whole entry, looked up): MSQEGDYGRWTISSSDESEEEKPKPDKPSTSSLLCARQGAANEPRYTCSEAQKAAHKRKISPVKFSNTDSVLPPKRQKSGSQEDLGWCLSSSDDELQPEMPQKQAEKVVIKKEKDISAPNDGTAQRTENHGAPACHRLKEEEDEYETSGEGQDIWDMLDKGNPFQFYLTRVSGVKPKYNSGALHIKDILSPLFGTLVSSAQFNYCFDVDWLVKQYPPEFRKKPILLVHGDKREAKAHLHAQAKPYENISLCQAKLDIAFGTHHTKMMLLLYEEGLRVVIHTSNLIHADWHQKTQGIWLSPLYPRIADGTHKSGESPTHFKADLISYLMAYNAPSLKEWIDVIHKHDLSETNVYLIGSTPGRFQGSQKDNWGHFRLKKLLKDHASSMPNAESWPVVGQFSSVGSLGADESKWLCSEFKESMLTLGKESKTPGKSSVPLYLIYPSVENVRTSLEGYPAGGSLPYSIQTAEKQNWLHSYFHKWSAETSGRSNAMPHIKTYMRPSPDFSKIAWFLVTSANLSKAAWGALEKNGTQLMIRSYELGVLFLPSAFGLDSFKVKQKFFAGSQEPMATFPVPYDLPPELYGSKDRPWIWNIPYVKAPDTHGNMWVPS
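Tdp1 1 nM final; 15 min RT w/ cpd; substrate 15 nM, 5 min; beads 10 ug/ml, 10 min; AlphaScreen read. Neg ctrl: no enzyme.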
IL1B secr inh: inflammasome signaling inhibition, IL-1 beta readout | activity change, % at 57.5 µM | AID 743279 | THP-1 LPS/ATP IL-1B secretion, AlphaLISA, 16 h; stronger effect = lower value | 360,000 compounds, 4.7% hits; in the data active = activity change below about -50%; inconclusive = mostly about -30% to -49%; note: % is set by controls: 0 for no effect and ±100 for the full control effect
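THP-1 cells pretreated 1 hr with compounds (up to 57.5 uM final), then stimulated with LPS (250 ng/mL final) plus ATP (1.25 mM final); secreted IL-1B measured by AlphaLISA after 16 hr, decreased signal indicating inhibition.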
TGFb SMAD3 inh: inhibitors of TGF-b signaling. HepG2 CAGA-GFP TGF-b/SMAD3 reporter, GFP fluorescence, 18 h; TGF-beta stimulated, 500 pg/mL final. Potency, µM (highest dose often 46.1 µM), for inactives: top-dose activity, negative = inhibition, usual class: inhibitors. 410,000 compounds, 1.2% hits; note: potency is the fitted concentration of half-maximal effect; % is set by controls: 0 for no effect and ±100 for the full control effect; nearly all actives have a fitted effect of over 65% in size
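HEPG2 CAGA-GFP cells (1000/well, DMEM with 1% FBS) were pre-incubated 2 h at 37 degrees C, given compound by pin tool, then stimulated with TGF-beta at 500 pg/mL final for 18 h before per-cell GFP fluorescence imaging.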
HepG2 viability: counter-screen for TGF-b inhibitors: cytotoxicity in HepG2 cells | HepG2 CAGA-GFP viability, ATP luminescence, 18 h | Potency, µM (doses to about 46.1 µM), without a hit: at the top dose activity change, negative = cytotoxicity, most hits filed as cytotoxic | 410,000 compounds, 0.76% hits; note: potency is the fitted concentration of half-maximal effect
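HepG2 CAGA-GFP cells (1000/well, DMEM with 1% FBS) received compound, then TGF-beta at 500 pg/mL final, and were incubated 18 hours at 37 degrees C. Viability was read by CellTiter-Glo luminescence. Media-only wells were set as complete cell-killing and DMSO as no toxicity.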
TDP1 cell noCPT: qHTS for Inhibitors of human tyrosyl-DNA phosphodiesterase 1 (TDP1): qHTS in cells in absence of CPT. 420,000 compounds, 15% hits. DT40 Tdp1-/- hTDP1 cells, no CPT, ATP luminescence, 48 h. Potency, µM (titrated, usually from 46.2 µM), without a hit: at the top dose activity change, negative = growth inhibition, most hits filed as inhibitors; note: potency is the fitted concentration of half-maximal effect; % is set by controls: 0 for no effect and ±100 for the full control effect; nearly all actives have a fitted effect of over 55% in size
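Chicken DT40 Tdp1-/- cells stably complemented with human TDP1 were seeded at 400 cells/well with DMSO in place of 20 nM camptothecin. After compound pinning, cells grew at least 48 hr at 37 °C; viability read by CellTiter-Glo luminescence.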
The depositor's hits bear a star; i = inactive; ? = inconclusive; nt = no result given; ! = a repeat was not active; [ ] = dose if it differs, or a comment. Unless noted, calls come from the whole dose curve; as a rule, active = well fitted curve in the direction sought with a large enough effect; inconclusive = small, poorly fitted or top-dose-only effect, or another doubt; inactive = no such curve, though single readings can be large; an effect the other way counts as inactive or inconclusive.

SMILES	DT40 TDP1 CPT	TDP1 block	IL1B secr inh	TGFb SMAD3 inh	HepG2 viability	TDP1 cell noCPT
Nc1ccc(NC(=O)c2cccc(C(=O)Nc3ccc(N)cc3Cl)c2)c(Cl)c1	18µM*	1%[12.3 µM]	0	-25%	3%	16µM*
COc1ccc(/C=C(/C#N)c2nc(-c3ccc(Br)cc3)cs2)cc1	?	-2%[12.3 µM]	nt	22%	5%	23µM*
Cc1ccccc1-c1cc2nc(Nc3ccc(F)cc3)n(C)c(=O)c2s1	?	nt	-15	?	-85%	23µM*
Fc1ccccc1Cn1c(-c2ccccc2)nc2ccccc21	?	5%	nt	?	-68%	7.3µM*
COc1ccc(CCNC(=O)C(C(=O)c2ccc(F)cc2)n2ccccc2=O)cc1OC (stereo unspecified)	?	-5%	11	0%	-1%	6.5µM*
O=C1c2ccccc2[C@@H]2Cc3csc[n+]3[C@H]12	3.7µM*	nt	?	nt	nt	5.2µM*
CCOc1ccc(NS(=O)(=O)c2ccc3[nH]cc(C(=O)NC(C)CC)c(=O)c3c2)cc1 (stereo unspecified)	?	2%	-13	-23%	-24%	21µM*
O=C(Nc1cccc([N+](=O)[O-])c1)N1CCN(c2ccccc2)CC1	-17%	7%	-23	-1%	-8%	?
CCOc1ccc(NC(=O)Nc2ccc(Br)cn2)cc1	6%	3%	-14	13%	2%	?
Cc1ccc(C(C)C)c(OCCOCCN2CCNCC2)c1	?	nt	-12	-13%	-30%	?
COc1ccc(NC(=O)CSc2nc3ccc(OC)cc3[nH]2)cc1	-7%	nt	0	0%	-13%	-4%
O=C(O)Cc1ccc2c(c1)Cc1cccnc1O2	-5%	nt	-2	-2%	6%	-24%
O=C1C(=O)N(C/C=C/c2ccccc2)c2ccccc21	0.92µM*	nt	29	?	-24%	0.58µM*
CC1(C(=O)NCCC(F)(F)F)Cc2c(-c3cccc(C(N)=O)c3)ccnc2O1 (stereo unspecified)	?	nt	-9	6%	-2%	0.82µM*
CCOC(=O)c1cnc2ccc(Cl)cc2c1N1CCN(C)CC1	?	5%	-25	10%	-5%	-29%
Cc1cc(-c2ccccc2)nc(N(C)NC(=O)c2c(F)cccc2F)c1S(C)(=O)=O	?	-5%	-19	1%	9%	23µM*
Cc1ccccc1-c1cc2nc(NCCOc3ccccc3)n(C)c(=O)c2s1	?	nt	21	-1%	-30%	?
O=c1[nH]c2ccc(S(=O)(=O)Nc3ccc(Cl)cc3)cc2[nH]1	-13%	nt	0	-10%	-24%	?
Cc1ccccc1-n1nc2c(c1NC(=O)c1cc3ccccc3o1)CS(=O)(=O)C2	-20%	-6%	-3	1%	7%	4%
Cc1ccc(Oc2ccc(S(=O)(=O)N3CCOCC3)cc2C(N)=O)c(-n2nc3ccccc3n2)c1	3.7µM*	6%	46	?	-23%	4.1µM*
CNc1ccc(/C=C2\C=Cc3ccccc32)cc1I	?	nt	nt	0%	-23%	?
CNC(=O)c1c[nH]c2ccc(S(=O)(=O)Nc3cccc(Cl)c3C)cc2c1=O	?	nt	nt	4%	-49%	?
CCOc1ccccc1NC(=O)Cn1cnc2c1c(=O)n(C)c(=O)n2C	?	0%[12.3 µM]	nt	0%	-2%	-27%
CN(CC(=O)Nc1cccc(F)c1)C(=O)c1ccc(N2CCCCC2)c([N+](=O)[O-])c1	16µM*	nt	-27	0%	-21%	15µM*
O=C(O)CCc1ccc2ccccc2c1	4%	nt	nt	6%	0%	-27%
SMILES	DT40 TDP1 CPT	TDP1 block	IL1B secr inh	TGFb SMAD3 inh	HepG2 viability	TDP1 cell noCPT
COc1ccc(C2/C=C\CN(C(=O)C3CCCC3)[C@H](Cc3ccccc3)C(=O)N2Cc2ccc(F)cc2)cc1 (stereo partly specified)	23µM*	1%	-22	?	-8%	?
COc1ccc(OC)c(C(=O)CC2(O)C(=O)N(Cc3ccccc3C)c3ccccc32)c1 (stereo unspecified)	16µM*	nt	nt	?	-10%	5.8µM*
CCN(CC)CCNC(=O)c1sc2nc3n(c(=O)c2c1C)CCCCC3	14%	0%	nt	-10%	-8%	-22%
Cc1ccc(Cl)cc1N(C(=O)c1csnn1)C(C(=O)NC1CCCC1)c1ccco1 (stereo unspecified)	0%	-3%	-14	20%	-2%	-12%
COc1ccccc1C(=O)NC(=O)COC(=O)CNC(=O)c1ccccc1	-11%	1%	1	7%	6%	-24%
Nc1ccc(-c2nc3c(ccc4ccccc43)[nH]2)cc1	?	6%	-27	-11%	-14%	?
FC(F)(F)c1cccc(NC(=S)N2CCN(c3cccc(C(F)(F)F)c3)CC2)c1	?	-7%	-2	0%	-59%	15µM*
CC1=C(C(=O)Nc2ccccc2)C(c2ccccc2)n2nc(-c3ccco3)nc2N1 (stereo unspecified)	-25%	7%	nt	0%	-38%	-26%
CCOC(=O)c1cc2c(c(CCO)n1)[C@@H](CCO)N(S(=O)(=O)C(C)(C)C)C2	0%	nt	39	-6%	0%	-26%
Cc1cn(-c2cccnc2)c(C)c1CNC[C@H]1O[C@@H](n2cnc3c(N)ncnc32)[C@H](O)[C@@H]1O	18µM*	3%	28	11%	9%	9.2µM*
CC(C)Oc1ccc(CN2CCC2(C)C(=O)Nc2cnc3ccccc3c2)cc1 (stereo unspecified)	18µM*	nt	-15	-7%	5%	?
CCOC(=O)N1CCc2c(sc3c2c(=O)n(-c2ccccc2C(F)(F)F)c(=O)n3Cc2ccccc2C)C1	18µM*	1%	nt	-6%	-29%	?
COc1ccc(CCN2C(=O)CN(C3CCCCCC3)C(=O)C2c2ccc(OC(C)C)c(OC)c2)cc1OC (stereo unspecified)	?	10%	nt	-2%	-4%	?
CC(C)(C)c1ccc(-n2ncc3c2CCCC3NC(=O)C2(C(N)=O)CC2)cc1 (stereo unspecified)	5.8µM*	0%	?	-28%	-31%	1.8µM*
CC(NS(=O)(=O)OCC(Cl)(Cl)Cl)c1ccc(C(C)(C)C)cc1 (stereo unspecified)	16µM*	nt	-72*	?	-104%	?
COc1ccc(Nc2nc3ccccc3nc2NS(=O)(=O)c2ccc(C)cc2)c(OC)c1	?	nt	nt	0%	-31%	?
O=C1NCC(c2ccccc2)C1C(=O)N/N=C\c1ccc(-c2ccc(Cl)c(Cl)c2)o1 (stereo unspecified)	?	8%	-61*	?	-111%	?
CCOC(=O)COc1ccc2nsnc2c1Cl	-21%	5%	4	-1%	-5%	1%
